Our source for the growth values is PubChem BioAssay (NCI).

Molecules are shown by their SMILES. About 83,000 compounds went through this panel and 20% of them were active in at least one assay; those are over-represented in the sample as a whole.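 Percent growth is the endpoint: 0 to 100 indicates growth inhibition (40 means 60% inhibition), 0 means no net growth, and negative values indicate cell death.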 Unmarked numbers belong to inactive results. Activity calls are given as the source filed them. How the source made its calls: active means growth percent below 10; inactive means the rest.

What all share (assay): NCI-60 one-dose screen, 48 h (100 = growth as untreated, 0 = no growth, -100 = all killed)
For one assay, the system named is NCI-H23 lung. Conditions: 10 µM unless noted.
The subject of a further assay is NCI-H226 lung. Conditions: 10 µM unless noted.
The test system of a further assay is NCI-H322M lung. Conditions: 10 µM unless noted.
The subject of the next assay is HOP-62 NSCLC. The conditions noted are these: 10 µM unless noted.
The next assay concerns NCI-H460 lung. Conditions: 10 µM unless noted.
For another assay, the system named is HOP-92 NSCLC. The conditions noted are these: 10 µM.
A further assay relates to NCI-H522 lung. The conditions noted are these: 10 µM unless noted.
Another assay relates to A549/ATCC NSCLC. The conditions noted are these: 10 µM unless noted.
The test system of another assay is 786-0 renal. Conditions: 10 µM unless noted.
A further assay deals with COLO 205 colon. The conditions noted are these: 10 µM unless noted.
For the next assay, the system named is DU-145 prostate. The conditions noted are these: 10 µM unless noted.
The test system of the next assay is K-562 leukemia. The conditions noted are these: 10 µM unless noted.
The test system of a further assay is MALME-3M melanoma. The conditions noted are these: 10 µM unless noted.
For the next assay, the system named is MDA-MB-231 breast. The conditions noted are these: 10 µM unless noted.
The test system of a further assay is SF-268 CNS. The conditions noted are these: 10 µM unless noted.
A further assay concerns SF-295 CNS. The conditions noted are these: 10 µM unless noted.
For the next assay, the system named is SF-539 CNS. Conditions: 10 µM unless noted.
Another assay has as its system UACC-257 melanoma. Conditions: 10 µM unless noted.

Regarding `Cc1ccc2c(c1)C13C(=C2Br)CCCN1C(=O)c1ccccc13` (stereo not drawn), the growth in the assay with NCI-H23 lung is 92.8%; with NCI-H226 lung, 92.3%; in the assay on NCI-H322M lung it was 97.5%; in the assay with HOP-62 NSCLC, 96.9%; in the assay on NCI-H460 lung, 105%; with HOP-92 NSCLC, 78.8%. Besides, the growth is 80.8% with NCI-H522 lung; 98.1% in the assay on A549/ATCC NSCLC; 84.3% with 786-0 renal; 108% with COLO 205 colon; 102% in the assay with DU-145 prostate; 46.3% with K-562 leukemia. Also, the growth is 85.3% with MALME-3M melanoma; 93.7% in the assay on MDA-MB-231 breast; 90.6% in the assay on SF-268 CNS; 94.2% with SF-295 CNS; 98.4% in the assay on SF-539 CNS; 93.3% in the assay on UACC-257 melanoma.
In the case of `C=CCn1c(SCC(=O)Nc2ccc(C(=O)/C=C/c3cc(OC)c(OC)c(OC)c3)cc2)nnc1-c1c[nH]c2ccccc12`, the growth in the assay on NCI-H23 lung is -11% (active); in the assay with NCI-H226 lung, -4.91% (active); with NCI-H322M lung, 53%; in the assay on HOP-62 NSCLC, 70.5%; in the assay with NCI-H460 lung it was 3.42% (active); with HOP-92 NSCLC it was 63.7%. Further, the growth in the assay on NCI-H522 lung was 35.7%; with A549/ATCC NSCLC, 34.7%; with 786-0 renal, 23.1%; in the assay on COLO 205 colon, 73.1%; with DU-145 prostate, 13.2%; with K-562 leukemia, 3.04% (active). In addition, the growth is 68.6% in the assay with MALME-3M melanoma; 23% in the assay on MDA-MB-231 breast; 33.1% with SF-268 CNS; 68.1% in the assay with SF-295 CNS; -16.2% (active) in the assay with SF-539 CNS; 73% in the assay with UACC-257 melanoma.
Regarding `Cn1ccnc1C(=O)/C=C/c1ccc(CNC(=O)c2ccc(F)cc2)cc1`, the growth in the assay with NCI-H23 lung was 5.81% (active); in the assay on NCI-H226 lung, 51.7%; with NCI-H322M lung it was 29.7%; in the assay with HOP-62 NSCLC, 41.6%; in the assay with NCI-H460 lung, -27.1% (active); with HOP-92 NSCLC, 62.3%. Also, the growth in the assay with NCI-H522 lung is 24.3%; with A549/ATCC NSCLC, 27.6%; in the assay on 786-0 renal it was 21.9%; in the assay on COLO 205 colon, 42.8%; with DU-145 prostate, 13.2%; with K-562 leukemia it was 11.3%. For the same molecule, the growth with MALME-3M melanoma is 84%; with MDA-MB-231 breast it was 11%; in the assay on SF-268 CNS, 9.43% (active); in the assay on SF-295 CNS, 49.1%; with SF-539 CNS, -20% (active); in the assay on UACC-257 melanoma it was 80.6%.
Regarding `O=C(O)c1ccc(-n2cc(CNc3cccc(Cl)c3)c(-c3ccc(F)cc3)n2)cc1`, the growth was 101% in the assay with NCI-H23 lung; 112% in the assay with NCI-H226 lung; 103% in the assay on NCI-H322M lung; 101% in the assay on HOP-62 NSCLC; 98% in the assay with NCI-H460 lung; 105% in the assay with HOP-92 NSCLC. Also, the growth was 92.2% in the assay on NCI-H522 lung; 92.7% in the assay on A549/ATCC NSCLC; 110% in the assay on 786-0 renal; 120% in the assay on COLO 205 colon; 102% in the assay on DU-145 prostate; 76.4% in the assay on K-562 leukemia. For the same molecule, the growth was 82.8% in the assay with MALME-3M melanoma; 91.7% with MDA-MB-231 breast; 109% in the assay on SF-268 CNS; 87.6% in the assay on SF-295 CNS; 96.1% in the assay on SF-539 CNS; 96.8% in the assay on UACC-257 melanoma.
`O=C(NNc1nc2cc(F)c(F)cc2n2cccc12)c1cnccn1`: the growth with NCI-H23 lung was 34.5%; in the assay with NCI-H226 lung, 45.1%; in the assay with NCI-H322M lung, 35%; in the assay on HOP-62 NSCLC, 24.8%; in the assay with NCI-H460 lung it was 7.99% (active); in the assay with HOP-92 NSCLC it was 36.4%. Moreover, the growth is 13.4% in the assay on NCI-H522 lung; 24.1% with A549/ATCC NSCLC; 30.6% in the assay on 786-0 renal; 11.9% in the assay with COLO 205 colon; 32.7% in the assay with DU-145 prostate; 15.5% with K-562 leukemia. For the same molecule, the growth with MALME-3M melanoma is 49.7%; with MDA-MB-231 breast, 44%; with SF-268 CNS it was 32.5%; in the assay on SF-295 CNS, 11.1%; with SF-539 CNS, 19.9%; in the assay on UACC-257 melanoma it was 17.5%.
Consider `CN(C)CCNC(=O)c1ccc(-c2nc3ccc4[nH]ncc4c3c3c2COCC3)cc1`, for which the growth with NCI-H23 lung is -5.76% (active); with NCI-H226 lung it was 9.31% (active); in the assay on NCI-H322M lung, 2.32% (active); in the assay on HOP-62 NSCLC it was 5.23% (active); in the assay with NCI-H460 lung, 6.12% (active); in the assay on HOP-92 NSCLC it was -24.1% (active). Also, the growth in the assay on NCI-H522 lung was -46% (active); in the assay on A549/ATCC NSCLC, 38.5%; with 786-0 renal, 22.6%; with COLO 205 colon, -52.3% (active); in the assay on DU-145 prostate, 4.89% (active); in the assay with K-562 leukemia, 8.14% (active). Besides, the growth with MALME-3M melanoma is -24% (active); in the assay with MDA-MB-231 breast, -5.19% (active); with SF-268 CNS, -16.2% (active); in the assay on SF-295 CNS it was 3.44% (active); in the assay with SF-539 CNS, -53% (active); with UACC-257 melanoma, 22.1%.
Take `COc1ccc2c(c1)c(CC(=O)[Se]CC#N)c(C)n2C(=O)c1ccc(Cl)cc1`: the growth in the assay on NCI-H23 lung is -11.3% (active); in the assay with NCI-H226 lung it was 29.6%; with NCI-H322M lung, -1.05% (active); in the assay with HOP-62 NSCLC it was 14.1%; in the assay with NCI-H460 lung, 14.5%; in the assay on HOP-92 NSCLC it was 26.3%. Further, the growth with NCI-H522 lung was -51.3% (active); in the assay with A549/ATCC NSCLC, -9.27% (active); in the assay with 786-0 renal, 47.3%; with COLO 205 colon, -24.8% (active); in the assay with DU-145 prostate, -37.1% (active); in the assay with K-562 leukemia, 14.5%. The growth with MALME-3M melanoma is 6.79% (active); in the assay on MDA-MB-231 breast it was 9.39% (active); in the assay on SF-268 CNS, 35.6%; in the assay with SF-295 CNS, -11.7% (active); with SF-539 CNS, 9.61% (active); with UACC-257 melanoma, -10% (active).
On to `NC(N)=Nc1ccc(Oc2cccc(NC(N)=Nc3ccc(Cl)c(C(F)(F)F)c3)c2)cc1`, for which the growth was 60.2% with NCI-H23 lung; 73% in the assay with NCI-H226 lung; 64.6% in the assay with NCI-H322M lung; 60.4% with HOP-62 NSCLC; 26.8% in the assay on NCI-H460 lung; 19.2% with HOP-92 NSCLC. The growth with NCI-H522 lung was 39.6%; in the assay with A549/ATCC NSCLC, 47.1%; with 786-0 renal, 81%; in the assay with COLO 205 colon it was 24.3%; in the assay on DU-145 prostate, 75.2%; in the assay on K-562 leukemia it was 31.7%. Also, the growth is 61.8% with MALME-3M melanoma; 61.3% in the assay on MDA-MB-231 breast; 21.9% in the assay with SF-268 CNS; 58.3% in the assay on SF-295 CNS; 49.3% with SF-539 CNS; 57% with UACC-257 melanoma.
Consider `CS(=O)(=O)Nc1cc(-c2ccc3ncc(C#N)c(NCc4cccc(F)c4)c3c2)cnc1Cl`, for which the growth in the assay with NCI-H23 lung is -1.85% (active); in the assay with NCI-H226 lung, 9.2% (active); with NCI-H322M lung, 12.5%; in the assay with HOP-62 NSCLC, -6.39% (active); with NCI-H460 lung, 5.88% (active); with HOP-92 NSCLC it was -15.7% (active). Also, the growth in the assay on NCI-H522 lung was 10.7%; in the assay on A549/ATCC NSCLC, 7.5% (active); in the assay with 786-0 renal, 10.8%; in the assay with COLO 205 colon, -45.9% (active); with DU-145 prostate, 17.8%; with K-562 leukemia it was 14.1%. Moreover, the growth is -35.7% (active) in the assay with MALME-3M melanoma; 0.274% (active) with MDA-MB-231 breast; 3.62% (active) in the assay with SF-268 CNS; -21.9% (active) with SF-295 CNS; -26.4% (active) with SF-539 CNS; 1.5% (active) in the assay on UACC-257 melanoma.
For `COc1ccc(Cn2cc3c(c2-c2cc(OC)c(OC)c(OC)c2)CCc2c(CN4CCCC4)noc2-3)cc1`, the growth in the assay on NCI-H23 lung is 7.29% (active); with NCI-H226 lung it was 61.7%; with NCI-H322M lung, 51.8%; with HOP-62 NSCLC, 33.8%; in the assay with NCI-H460 lung it was 9.59% (active); in the assay with HOP-92 NSCLC, 75.5%. Besides, the growth was 28.2% in the assay with NCI-H522 lung; 25.8% in the assay on A549/ATCC NSCLC; 47.9% in the assay with 786-0 renal; 8.39% (active) with COLO 205 colon; 22.7% in the assay on DU-145 prostate; 14% in the assay on K-562 leukemia. The growth in the assay on MALME-3M melanoma is 19%; in the assay on MDA-MB-231 breast, 36.7%; with SF-268 CNS it was 46.5%; in the assay with SF-295 CNS, 12.1%; with SF-539 CNS, 0.316% (active); in the assay with UACC-257 melanoma, 77%.
In the case of `COc1ccc([C@H]2c3[nH]c4ccccc4c3C[C@H]3C(=O)N(C4CCN(Cc5c(Cl)cccc5Cl)CC4)CC(=O)N23)c(OC)c1`, the growth in the assay with NCI-H23 lung is 98%; in the assay on NCI-H226 lung, 92.9%; in the assay on NCI-H322M lung it was 94.5%; in the assay with HOP-62 NSCLC it was 93.2%; in the assay with NCI-H460 lung, 99.1%; with HOP-92 NSCLC it was 79.4%. Further, the growth with NCI-H522 lung is 87.2%; in the assay on A549/ATCC NSCLC, 91.1%; in the assay on 786-0 renal it was 101%; with COLO 205 colon, 109%; with DU-145 prostate, 110%; with K-562 leukemia it was 92.7%. In addition, the growth in the assay on MALME-3M melanoma was 90.6%; with MDA-MB-231 breast, 93%; in the assay on SF-268 CNS it was 85.6%; in the assay with SF-295 CNS, 106%; in the assay with SF-539 CNS it was 101%; in the assay on UACC-257 melanoma it was 116%.
